From ChEMBL document CHEMBL1961873, “Compounds: GSK PKIS; Assays: Nanosyn kinase panel” (2012) come the findings set out here.

The target of experiment [1] is RAC-alpha serine/threonine-protein kinase (Homo sapiens) (UniProt P31749). To be noted: at 0.1 µM.
For experiment [2] the target is unchanged. To be noted: at 1 µM.
Experiment [3] has as its target RAC-beta serine/threonine-protein kinase (Homo sapiens) (UniProt P31751). To be noted: at 0.1 µM.
The target is the same in experiment [4]. Particulars: at 1 µM.
Experiment [5] concerns the target RAC-gamma serine/threonine-protein kinase (Homo sapiens) (UniProt Q9Y243). Particulars: at 0.1 µM.
Experiment [6] shares this target. Particulars: at 1 µM.
Experiment [7] deals with G protein-coupled receptor kinase 6 (Homo sapiens) (UniProt P43250). Particulars: at 0.1 µM.
For experiment [8] the target is unchanged. Particulars: at 1 µM.
The target in experiment [9] is T1, Rhodopsin kinase GRK7 (Homo sapiens) (UniProt Q8WTQ7).
T1 sequence (whole entry): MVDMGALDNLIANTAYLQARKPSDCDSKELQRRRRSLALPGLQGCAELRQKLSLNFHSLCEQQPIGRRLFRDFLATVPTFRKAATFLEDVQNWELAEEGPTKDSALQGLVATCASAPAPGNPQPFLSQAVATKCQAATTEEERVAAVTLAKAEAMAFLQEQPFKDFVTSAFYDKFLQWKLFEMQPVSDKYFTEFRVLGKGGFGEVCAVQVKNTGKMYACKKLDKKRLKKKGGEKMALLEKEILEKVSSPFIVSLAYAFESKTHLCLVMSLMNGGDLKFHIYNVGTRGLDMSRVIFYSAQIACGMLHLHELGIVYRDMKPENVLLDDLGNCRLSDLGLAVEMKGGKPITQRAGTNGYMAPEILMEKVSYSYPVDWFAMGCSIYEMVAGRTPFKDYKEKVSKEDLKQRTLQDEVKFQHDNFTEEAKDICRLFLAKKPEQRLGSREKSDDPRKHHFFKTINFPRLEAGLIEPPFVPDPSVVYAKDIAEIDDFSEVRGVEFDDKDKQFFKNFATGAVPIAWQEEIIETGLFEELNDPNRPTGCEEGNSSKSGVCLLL
Particulars: at 0.1 µM.

In experiment [10] the target is T1, Rhodopsin kinase GRK7 (Homo sapiens). Particulars: at 1 µM.
Experiment [11] has as its target Serine/threonine-protein kinase MRCK alpha (Homo sapiens) (UniProt Q5VT25). Particulars: at 0.1 µM.
Experiment [12] has the same target. Particulars: at 1 µM.
Experiment [13] deals with Serine/threonine-protein kinase MRCK beta (Homo sapiens) (UniProt Q9Y5S2). Particulars: at 0.1 µM.
Experiment [14] shares this target. Particulars: at 1 µM.
The target of experiment [15] is Ribosomal protein S6 kinase alpha-5 (Homo sapiens) (UniProt O75582). To be noted: at 0.1 µM.
Experiment [16] has the same target. Particulars: at 1 µM.
Experiment [17] has as its target Ribosomal protein S6 kinase alpha-4 (Homo sapiens) (UniProt O75676). Particulars: at 0.1 µM.
For experiment [18] the target is unchanged. To be noted: at 1 µM.
For experiment [19], the target named is Ribosomal protein S6 kinase beta-1 (Homo sapiens) (UniProt P23443). To be noted: at 0.1 µM.
The target is the same in experiment [20]. To be noted: at 1 µM.

Sequence of Serine/threonine-protein kinase MRCK beta (Homo sapiens) (Q9Y5S2 whole entry): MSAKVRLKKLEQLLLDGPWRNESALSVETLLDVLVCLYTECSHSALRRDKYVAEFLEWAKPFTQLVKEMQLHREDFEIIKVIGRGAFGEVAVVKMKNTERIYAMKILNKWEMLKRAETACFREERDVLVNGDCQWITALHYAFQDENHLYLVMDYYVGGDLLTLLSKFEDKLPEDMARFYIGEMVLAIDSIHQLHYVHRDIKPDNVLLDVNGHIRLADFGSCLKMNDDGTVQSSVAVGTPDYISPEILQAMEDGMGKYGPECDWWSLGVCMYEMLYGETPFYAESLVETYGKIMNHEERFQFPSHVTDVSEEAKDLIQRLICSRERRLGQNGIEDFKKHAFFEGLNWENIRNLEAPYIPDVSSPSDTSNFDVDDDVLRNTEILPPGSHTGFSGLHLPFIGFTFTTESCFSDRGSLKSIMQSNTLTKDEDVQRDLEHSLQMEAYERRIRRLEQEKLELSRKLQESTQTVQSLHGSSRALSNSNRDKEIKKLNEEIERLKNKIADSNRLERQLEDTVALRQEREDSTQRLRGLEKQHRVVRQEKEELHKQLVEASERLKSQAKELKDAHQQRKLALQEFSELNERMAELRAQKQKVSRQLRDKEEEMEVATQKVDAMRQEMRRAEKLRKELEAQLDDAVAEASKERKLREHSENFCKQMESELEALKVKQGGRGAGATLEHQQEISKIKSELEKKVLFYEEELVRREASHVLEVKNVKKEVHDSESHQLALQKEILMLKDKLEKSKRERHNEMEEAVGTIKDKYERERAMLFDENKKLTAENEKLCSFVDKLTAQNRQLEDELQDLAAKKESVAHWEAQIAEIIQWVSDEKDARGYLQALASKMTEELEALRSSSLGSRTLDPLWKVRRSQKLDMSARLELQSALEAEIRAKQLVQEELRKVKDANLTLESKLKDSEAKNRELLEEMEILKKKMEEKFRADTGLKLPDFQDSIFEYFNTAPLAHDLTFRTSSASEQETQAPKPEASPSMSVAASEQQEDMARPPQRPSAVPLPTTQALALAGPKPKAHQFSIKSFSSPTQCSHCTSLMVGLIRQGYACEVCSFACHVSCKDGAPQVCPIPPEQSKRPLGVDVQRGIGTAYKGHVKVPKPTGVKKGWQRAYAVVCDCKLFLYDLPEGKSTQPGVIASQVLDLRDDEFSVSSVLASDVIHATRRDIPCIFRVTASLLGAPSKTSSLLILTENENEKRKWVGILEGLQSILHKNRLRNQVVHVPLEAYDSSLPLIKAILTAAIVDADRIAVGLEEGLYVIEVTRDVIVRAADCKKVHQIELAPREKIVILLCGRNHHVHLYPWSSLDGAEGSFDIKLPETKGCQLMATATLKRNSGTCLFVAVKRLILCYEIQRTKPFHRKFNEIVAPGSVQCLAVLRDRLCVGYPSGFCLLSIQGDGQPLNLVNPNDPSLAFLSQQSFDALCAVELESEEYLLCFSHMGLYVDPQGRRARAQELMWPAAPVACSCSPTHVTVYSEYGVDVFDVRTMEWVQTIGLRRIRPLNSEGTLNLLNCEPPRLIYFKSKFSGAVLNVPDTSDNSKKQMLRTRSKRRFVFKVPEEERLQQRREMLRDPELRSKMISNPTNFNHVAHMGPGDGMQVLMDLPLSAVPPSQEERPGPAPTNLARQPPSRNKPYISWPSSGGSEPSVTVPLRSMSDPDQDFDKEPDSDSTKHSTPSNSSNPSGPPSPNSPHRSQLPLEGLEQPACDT
Sequence of Ribosomal protein S6 kinase alpha-4 (Homo sapiens) (O75676 whole entry, looked up): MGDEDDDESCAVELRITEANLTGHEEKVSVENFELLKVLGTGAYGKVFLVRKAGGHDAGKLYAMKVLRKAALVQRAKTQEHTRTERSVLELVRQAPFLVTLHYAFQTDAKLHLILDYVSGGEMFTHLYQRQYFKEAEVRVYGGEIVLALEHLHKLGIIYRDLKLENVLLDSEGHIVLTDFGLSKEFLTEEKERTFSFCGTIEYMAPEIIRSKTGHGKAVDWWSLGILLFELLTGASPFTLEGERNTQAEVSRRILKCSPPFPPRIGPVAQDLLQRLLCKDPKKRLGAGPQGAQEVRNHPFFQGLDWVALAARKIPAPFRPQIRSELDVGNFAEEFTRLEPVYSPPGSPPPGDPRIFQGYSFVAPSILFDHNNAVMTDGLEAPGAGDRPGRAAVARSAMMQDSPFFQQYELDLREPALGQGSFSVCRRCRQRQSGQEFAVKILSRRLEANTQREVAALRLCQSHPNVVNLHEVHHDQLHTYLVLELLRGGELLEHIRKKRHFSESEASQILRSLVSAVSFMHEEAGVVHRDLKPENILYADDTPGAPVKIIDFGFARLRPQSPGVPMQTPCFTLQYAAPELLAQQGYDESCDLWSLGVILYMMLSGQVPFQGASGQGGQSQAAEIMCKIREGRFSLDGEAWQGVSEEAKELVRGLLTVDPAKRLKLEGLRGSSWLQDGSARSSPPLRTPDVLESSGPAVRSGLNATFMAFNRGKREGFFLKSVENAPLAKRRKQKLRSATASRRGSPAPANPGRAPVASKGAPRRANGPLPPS
Sequence of Serine/threonine-protein kinase MRCK alpha (Homo sapiens) (Q5VT25 whole entry): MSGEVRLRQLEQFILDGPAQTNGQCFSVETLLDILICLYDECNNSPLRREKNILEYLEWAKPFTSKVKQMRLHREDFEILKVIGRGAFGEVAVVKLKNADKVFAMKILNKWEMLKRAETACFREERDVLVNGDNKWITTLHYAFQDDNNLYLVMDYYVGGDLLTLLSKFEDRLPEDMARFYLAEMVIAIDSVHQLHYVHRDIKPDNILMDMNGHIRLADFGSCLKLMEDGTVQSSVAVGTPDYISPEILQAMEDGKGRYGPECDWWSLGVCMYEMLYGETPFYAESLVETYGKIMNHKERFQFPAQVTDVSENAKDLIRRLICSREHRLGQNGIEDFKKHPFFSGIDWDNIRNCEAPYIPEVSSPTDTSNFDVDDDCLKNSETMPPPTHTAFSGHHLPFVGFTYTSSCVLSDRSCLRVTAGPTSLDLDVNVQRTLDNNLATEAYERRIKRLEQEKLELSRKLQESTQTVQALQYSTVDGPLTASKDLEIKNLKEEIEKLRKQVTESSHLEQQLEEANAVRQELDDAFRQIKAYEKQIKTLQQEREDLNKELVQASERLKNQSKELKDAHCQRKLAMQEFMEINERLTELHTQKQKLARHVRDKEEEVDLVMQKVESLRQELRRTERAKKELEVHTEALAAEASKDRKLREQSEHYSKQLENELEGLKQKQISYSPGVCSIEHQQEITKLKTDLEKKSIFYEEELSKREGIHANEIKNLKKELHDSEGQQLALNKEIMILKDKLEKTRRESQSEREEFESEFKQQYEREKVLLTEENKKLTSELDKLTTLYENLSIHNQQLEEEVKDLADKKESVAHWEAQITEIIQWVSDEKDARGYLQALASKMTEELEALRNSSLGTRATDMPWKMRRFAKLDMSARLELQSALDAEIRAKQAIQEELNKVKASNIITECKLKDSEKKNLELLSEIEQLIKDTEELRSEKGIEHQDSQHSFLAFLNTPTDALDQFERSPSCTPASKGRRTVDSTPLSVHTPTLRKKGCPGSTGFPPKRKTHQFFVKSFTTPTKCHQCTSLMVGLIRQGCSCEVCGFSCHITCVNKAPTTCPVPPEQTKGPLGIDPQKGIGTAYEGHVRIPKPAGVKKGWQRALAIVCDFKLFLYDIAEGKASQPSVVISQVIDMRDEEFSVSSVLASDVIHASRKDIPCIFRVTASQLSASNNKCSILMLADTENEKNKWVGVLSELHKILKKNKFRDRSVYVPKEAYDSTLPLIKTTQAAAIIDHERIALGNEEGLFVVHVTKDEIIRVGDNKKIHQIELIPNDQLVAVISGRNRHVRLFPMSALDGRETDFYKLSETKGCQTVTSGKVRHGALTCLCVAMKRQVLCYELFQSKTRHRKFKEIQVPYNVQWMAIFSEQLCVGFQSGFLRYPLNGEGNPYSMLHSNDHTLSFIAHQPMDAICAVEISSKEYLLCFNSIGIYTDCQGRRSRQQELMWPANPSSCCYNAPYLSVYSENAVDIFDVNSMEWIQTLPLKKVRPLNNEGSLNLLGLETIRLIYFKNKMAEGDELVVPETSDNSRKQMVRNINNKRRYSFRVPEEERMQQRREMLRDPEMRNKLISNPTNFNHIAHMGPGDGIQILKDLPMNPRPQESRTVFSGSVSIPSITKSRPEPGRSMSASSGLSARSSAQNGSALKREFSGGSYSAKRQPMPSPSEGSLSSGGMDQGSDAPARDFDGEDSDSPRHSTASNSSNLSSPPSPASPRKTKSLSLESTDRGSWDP
Sequence of Ribosomal protein S6 kinase beta-1 (Homo sapiens) (P23443 whole entry, looked up): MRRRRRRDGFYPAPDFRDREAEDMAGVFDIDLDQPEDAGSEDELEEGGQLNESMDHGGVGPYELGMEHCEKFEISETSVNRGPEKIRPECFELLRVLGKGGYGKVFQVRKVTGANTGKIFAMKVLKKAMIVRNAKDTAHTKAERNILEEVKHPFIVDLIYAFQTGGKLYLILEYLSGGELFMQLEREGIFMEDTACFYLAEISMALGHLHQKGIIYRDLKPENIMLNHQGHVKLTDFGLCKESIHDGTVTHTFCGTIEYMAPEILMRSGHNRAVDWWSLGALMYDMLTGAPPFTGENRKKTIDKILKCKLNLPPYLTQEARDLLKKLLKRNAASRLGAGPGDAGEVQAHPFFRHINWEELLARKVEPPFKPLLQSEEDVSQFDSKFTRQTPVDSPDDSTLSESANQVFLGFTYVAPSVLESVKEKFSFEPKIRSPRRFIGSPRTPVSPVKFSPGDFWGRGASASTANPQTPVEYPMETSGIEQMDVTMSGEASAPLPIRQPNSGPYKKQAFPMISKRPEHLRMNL

With `COc1cccc(/C=N/Nc2ncnc3c2cnn3-c2cccc(OC)c2)c1`, the inhibition in experiment [1] was 1.02%; in experiment [2], -0.26%; in experiment [3], 2.42%; in [4] it was 1.51%; in experiment [5], 2.66%; in experiment [6], 3.67%. Further, the inhibition was 5.6% in experiment [7]; 4.38% in experiment [8]; 9.5% in [9]; 5.51% in experiment [10]; 1.64% in experiment [11]; -0.23% in experiment [12]. In addition, the inhibition in experiment [13] was -0.8%; in experiment [14], 0.84%; in experiment [15], 2.19%; in experiment [16], -0.07%; in experiment [17], 2.48%; in experiment [18], 2.78%. In addition, the inhibition stood at 1.49% in experiment [19] and 2.2% in experiment [20].
Take `COc1ccc(-c2ccc3c(NC(=O)C4CC4)n[nH]c3n2)cc1`: the inhibition in [1] was -0.03%; in [2], 0.55%; in experiment [3] it was 0.33%; in experiment [4] it was 0.37%; in [5], 3.49%; in experiment [6], 0.37%. The inhibition in experiment [7] was 5.32%; in experiment [8], 9.55%; in experiment [9], 2.9%; in experiment [10], 10.4%; in experiment [11], 0.51%; in experiment [12] it was 3.19%. For the same compound, the inhibition in [13] is -0.1%; in experiment [14], 0.25%; in experiment [15] it was 1.32%; in experiment [16] it was 2.82%; in experiment [17], 2.27%; in [18] it was 2.9%. Moreover, the values for the inhibition in experiment [19] and in experiment [20] were 0.22% and 0.21%, respectively.
Turning to `NS(=O)(=O)c1ccc(N/N=C2\C(=O)Nc3ccc(C(=O)NCCCn4ccnc4)cc32)cc1`, the inhibition is -0.12% in experiment [1]; 0.95% in experiment [2]; 2.05% in experiment [3]; 2.17% in experiment [4]; 0.96% in experiment [5]; 2.49% in experiment [6]. The inhibition in [7] was 5.79%; in [8], 16.3%; in experiment [9], 7.64%; in [10], 18%; in [11], 0.3%; in experiment [12], 7.89%. For the same compound, the inhibition came out at 0.34% in experiment [13]; 5.24% in experiment [14]; 9.46% in experiment [15]; 11.1% in [16]; 3.85% in experiment [17]; 13.7% in experiment [18]. Also, the inhibition in experiment [19] came out at 1.91%; in [20] it was 8.54%.
In the case of `CCc1nccc2c1nc(-c1nonc1N)n2CC`, the inhibition in [1] was -0.45%; in experiment [2], 0.43%; in experiment [3], 0.34%; in experiment [4], 1.71%; in experiment [5], 0.28%; in experiment [6] it was 0.55%. In addition, the inhibition in [7] is -0.76%; in experiment [8], -2.13%; in [9], -2.75%; in experiment [10] it was 2.78%; in experiment [11] it was 0.8%; in experiment [12], 1.36%. Besides, the inhibition worked out at 0.74% in experiment [13]; 3.39% in experiment [14]; 6.51% in [15]; 37.7% in experiment [16]; 2.18% in experiment [17]; 19.5% in experiment [18]. The inhibition in [19] is 10.5%; in experiment [20], 49.6%.
For the compound `O=C(NCC1CC1)c1ccc(-c2cccc(C(=O)NC3CC3)c2)cc1`, the inhibition in [1] was 0.06%; in [2] it was 0.79%; in [3] it was 1.68%; in [4] it was 1.73%; in experiment [5], 1.52%; in [6], 1.7%. Moreover, the inhibition in experiment [7] is 1.72%; in experiment [8], -2.28%; in experiment [9], 0.75%; in [10], -7.67%; in [11], 0.69%; in [12] it was -1.55%. Further, the inhibition in experiment [13] was determined as 1.52%; in [14] it was 1.09%; in experiment [15] it was 2.45%; in experiment [16], 2.84%; in experiment [17] it was 0.7%; in experiment [18], 3.88%. The inhibition was determined as 1.49% in experiment [19] and 1.03% in [20].
Take `N#Cc1ccc(Oc2nccc(-c3c(-c4ccc(F)cc4)ncn3C3CCNCC3)n2)cc1`: the inhibition in experiment [1] was -0.06%; in experiment [2], 0.41%; in experiment [3], 0.99%; in experiment [4] it was 3.57%; in [5], 2.37%; in experiment [6], 2.2%. Moreover, the inhibition in [7] is -0.24%; in [8] it was 2.68%; in [9], 8.83%; in experiment [10], 5.35%; in [11], -6.56%; in experiment [12] it was -3.04%. Also, the inhibition was -1.06% in experiment [13]; 0.02% in experiment [14]; 1.54% in [15]; -0.96% in experiment [16]; 3.03% in experiment [17]; 1.76% in [18]. For the same compound, the inhibition turned out to be 1.84% in [19] and 2.31% in [20].

Broadly, the inhibition is the relative decrease from the control value, in per cent.
